Assay outcomes: PubChem, NMMLSC
An excerpt weighted towards active compounds, which were near 3.5% of everything screened.
Bead autofluor = compound fluorescence in toxin protease inhibitor counterscreen. compound autofluorescence counterscreen, microsphere flow cytometry; hits give high values. fluorescence intensity (test concentration not listed). 3.1% of 360,000 active; in the data active = fluorescence intensity above about 16000; inconclusive = no clear call, values can overlap the other calls
BoNT F protease = BoNT/F light chain protease inhibitors, primary screen, biochemical, flow cytometry, MLPCN library; 0.22% of 360,000 active; Botulinum neurotoxin type F light chain protease (Clostridium botulinum); Multiplex microsphere protease cleavage assay; inhibition, % at 10 µM; AID 588497, 2011; in the data active = inhibition above about 35%, passing the limit was not always enough; inconclusive = no clear call, values can overlap the other calls; also: plate controls were buffer without enzyme for full effect and enzyme alone for no effect
BoNT-A LC inh2 = BoNT/A light chain protease inhibitors, primary screen, biochemical, flow cytometry, MLPCN library; inhibition, % at 10 µM; multiplex microsphere protease substrate cleavage; Botulinum neurotoxin type A light chain protease (Clostridium botulinum A str. ATCC 3502); 0.17% of 360,000 active; also: plate controls were buffer without enzyme for full effect and enzyme alone for no effect
Anthrax LF inh2 = Bacillus anthracis LF protease inhibitors, primary screen, biochemical, multiplex microsphere, MLPCN library; multiplex microsphere protease cleavage assay; inhibition, % at 10 µM; 0.12% of 360,000 active; Lethal factor (Bacillus anthracis), P15917; also: plate controls were buffer without enzyme for full effect and enzyme alone for no effect
Target sequence (P15917 whole entry, looked up): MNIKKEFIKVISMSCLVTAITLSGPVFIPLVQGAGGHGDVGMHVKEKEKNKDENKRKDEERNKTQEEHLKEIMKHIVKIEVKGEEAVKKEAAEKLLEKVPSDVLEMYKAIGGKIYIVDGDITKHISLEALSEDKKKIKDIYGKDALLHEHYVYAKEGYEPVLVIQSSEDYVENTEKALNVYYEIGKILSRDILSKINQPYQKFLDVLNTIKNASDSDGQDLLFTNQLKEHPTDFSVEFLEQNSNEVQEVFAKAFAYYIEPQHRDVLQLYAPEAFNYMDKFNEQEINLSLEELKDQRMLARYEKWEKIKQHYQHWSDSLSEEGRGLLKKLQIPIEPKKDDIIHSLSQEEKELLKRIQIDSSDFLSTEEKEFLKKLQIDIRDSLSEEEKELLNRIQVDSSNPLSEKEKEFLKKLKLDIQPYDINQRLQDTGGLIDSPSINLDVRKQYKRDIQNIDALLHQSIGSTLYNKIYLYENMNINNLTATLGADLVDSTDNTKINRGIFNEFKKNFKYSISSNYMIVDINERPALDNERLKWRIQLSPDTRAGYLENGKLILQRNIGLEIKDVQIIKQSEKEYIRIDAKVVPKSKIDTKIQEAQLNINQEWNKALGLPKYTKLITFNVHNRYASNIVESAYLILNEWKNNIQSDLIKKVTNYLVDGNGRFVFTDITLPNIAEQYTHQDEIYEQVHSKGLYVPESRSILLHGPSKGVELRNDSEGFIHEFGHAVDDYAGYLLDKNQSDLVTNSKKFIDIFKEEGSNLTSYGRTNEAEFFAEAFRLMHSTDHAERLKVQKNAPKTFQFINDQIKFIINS
* = called active by the depositor; ? = inconclusive. Rule as the data show it, unless noted: active = inhibition above about 30%; inconclusive = no clear call, values can overlap the other calls; inactive = below that.

SMILES	Bead autofluor	BoNT F protease	BoNT-A LC inh2	Anthrax LF inh2
Cc1cc2nc(C3CCCCC3)c(Cc3ccccc3)n2c(C)c1Br	5337	-7.0	0.3	-1.6
CCC(C)COC(=O)C(C#N)c1nc2ccccc2nc1N1CCCCC1 (stereo not drawn)	21493*	6.1	?	15.1
Cc1cc(C)c2c(n1)sc1c(N3CCN(CCO)CC3)ncnc12	17147*	-4.5	-4.0	-6.9
Cc1ccc(C2=NCC(=O)N(CC(=O)N3CCCCC3)c3sc(C)c(C)c32)cc1	23432*	-4.1	?	-0.3
COc1cc(OC)c(C2CC(=O)N3CN(C)CSC3=C2C#N)cc1OC (stereo not drawn)	5861	-0.7	-0.3	-8.8
CCc1ccc(CNn2cnnc2SCC(=O)NC(C)(C)C)cc1	16664*	-1.2	-0.9	-1.3
CCOC(=O)C1CCCN(CCC(=O)Nc2c(C(=O)OC)[nH]c3cc(OC)ccc23)C1 (stereo not drawn)	19014*	5.8	?	-2.3
Cc1cc(CSc2ccc(Cl)cc2)ccc1N	4142	-7.3	-0.5	-5.5
COc1ccccc1NC(=O)c1ccc(S(=O)(=O)N2CCOCC2)cc1	22270*	-4.3	?	-4.9
C=CCn1c(CCNC(=O)c2cccs2)nnc1SCC(=O)c1ccc(Br)cc1	20927*	-0.5	-1.1	1.1
COCCn1cc(C(=S)N2CCCCC2)c2ccccc21	4380	0.0	-0.6	-1.9
O=C1c2ccccc2S(=O)(=O)N1CC(O)COc1ccc(Br)cc1 (stereo not drawn)	16210*	4.7	1.7	-0.8
Cc1cc(N2CCN(c3ccccc3)CC2)n2nnnc2n1	2712	4.7	1.0	3.8
CCOC(=O)c1cc2c(=O)n3ccccc3nc2n(C(C)C)c1=NC(=O)c1c(-c2c(F)cccc2Cl)noc1C	2502	23.7	70.8*	34.5*
O=C(NCc1ccccc1)c1ccccc1OCC(=O)N1CCCCC1	22260*	-2.2	-0.9	-2.1
CCN(CC)C(=O)CSc1ncccc1-c1nc2ccccc2[nH]1	4462	1.1	0.5	-0.1
Cc1ccc(C2(C)NC(=O)N(CC(=O)N(Cc3ccccc3)C(C)(C)C)C2=O)cc1 (stereo not drawn)	6829	-0.7	-0.3	-0.5
Cc1ccc(S(=O)(=O)N2CCN(S(=O)(=O)N3CCOCC3)CC2)cc1C	16305*	4.3	-0.5	-3.0
CCOC(=O)C1CCN(C(=O)N(C)C)CC1	23160*	1.0	0.1	-3.4
OC[C@@H]1CC[C@@H](Cc2ccc(-c3ccccc3)cc2)O1	3801	1.3	-0.4	-12.3
CC(C)=CC(=O)Nc1ccccc1Br	17220*	-5.0	-4.5	-3.9
CC(C)CNC(=O)COc1cccc(C(=O)NCc2ccccc2)c1	1965	4.6	0.2	-2.1
CCOc1cc2[nH]c(=S)n(C(C)C)c(=O)c2cc1OCC	21566*	-2.9	-0.2	-4.7
CCc1c(C)nc2c(C#N)c[nH]n2c1=O	8422	7.0	2.8	3.4
O=C1NC(Cc2ccc(O)cc2)c2nc3ccc(F)cc3c(=O)n2-c2cc3ccccc3cc21 (stereo not drawn)	3790	-2.6	-0.5	3.4
SMILES	Bead autofluor	BoNT F protease	BoNT-A LC inh2	Anthrax LF inh2
C=CCc1cccc(CNc2nc3ccccc3n2C(C)C)c1O	23489*	-2.6	?	-3.6
Cc1ccc(N(CCCCN2C(=O)c3ccccc3C2=O)C(=O)c2cccc([N+](=O)[O-])c2)cc1	16296*	0.8	1.1	-1.3
Cc1ccc(NC(=O)C(C)OC(=O)c2ccc(Cl)nc2)cc1S(=O)(=O)N1CCOCC1 (stereo not drawn)	?	17.2	0.7	3.5
CCN(CC)c1ccc(C=Nc2ccccc2C)c(O)c1	6889	19.3	50.8*	33.5*
O=C(Nc1ccc(N2CCOCC2)c(Cl)c1)c1c(F)c(F)c(F)c(F)c1F	4464	-30.7	1.0	-5.1
COc1cc(C(=O)Nc2ccc(C)cc2)c(-n2cnnn2)cc1OC	4065	4.9	-0.3	1.8
CC(C)OC(=O)c1cc2ccccc2[nH]1	21156*	-4.3	-4.6	3.1
CS(=O)(=O)N1CCN(C(=O)Cc2cccs2)CC1	16441*	-2.3	?	-1.4
Cc1cccc(N(C(=O)c2snc(C(N)=O)c2N)C(C(=O)NCc2ccccc2)c2ccncc2)c1 (stereo not drawn)	3974	-24.7	-5.1	3.0
CC12CCC(C(=O)NCc3ccc(Cl)cc3)(OC1=O)C2(C)C (stereo not drawn)	21504*	-2.9	-2.6	3.2
COc1ccc(N(CC(=O)Nc2cccc(C)c2C)S(=O)(=O)c2c(C)n[nH]c2C)cc1	20057*	-0.8	?	-1.0
Cc1ccc(Nc2c(O)nc[nH]c2=O)cc1	4135	-4.8	0.1	-5.0
C=C(C)C1CC=C(C)/C(=N/NC(=O)c2ccc(NC(=O)CCC)cc2)C1 (stereo not drawn)	16939*	-4.2	?	-0.5
CCn1c(Cc2ccccc2)nnc1SCC(=O)OC(C)C	21705*	7.1	6.6	3.1
O=C(NC1CCCCCC1)c1ccc(CS(=O)Cc2cccc(Cl)c2)o1 (stereo not drawn)	5374	-0.4	0.4	-2.2
COc1ccc(-c2nnn(CC(=O)N(C3CCCCC3)C(C)C(=O)NC3CCCC3)n2)cc1OC (stereo not drawn)	23408*	-0.7	-0.2	-3.3
NS(=O)(=O)c1ccc(N/C=C\C(=O)c2ccc(F)cc2)cc1	3191	-6.0	-0.8	-3.6
CC(C)NC(=O)COc1ccc(S(=O)(=O)N2CCCC2)cc1	4100	-7.5	-1.6	-9.5
COc1ccc(-c2ccc(SCC(=O)NCc3ccco3)nn2)cc1	24470*	-3.5	-1.7	-1.7
COC(=O)c1cc(Cl)c(NC(=O)c2cc(OC)c(OC)c(OC)c2)cc1OC	21669*	0.2	2.2	2.3
COc1cc(-c2cn[nH]c2N)cc(OC)c1OC	21444*	-4.7	?	0.6
CN1CCN(S(=O)(=O)Cc2ccc(Cl)cc2)CC1	3510	35.6*	5.1	?
O=C(c1ccncc1)N1CCN(C(=O)c2ccncc2)CC1	22332*	-2.7	-0.9	-5.0
O=S(=O)(NCC(c1ccco1)N1CCOCC1)c1ccc(Cl)cc1 (stereo not drawn)	10290	-5.9	-1.7	-1.3
CC(=O)N(Cc1nc2sc(C)c(C)c2c(=O)[nH]1)C1CCCC1	4376	-1.2	-1.9	-8.0
SMILES	Bead autofluor	BoNT F protease	BoNT-A LC inh2	Anthrax LF inh2
O=C(c1cccs1)n1cc(C(=S)N2CCOCC2)c2ccccc21	20879*	0.9	-0.4	-1.1
CC(Oc1ccccc1F)C(=O)NNC(=O)Cc1ccc(S(=O)(=O)N2CCOCC2)s1 (stereo not drawn)	6061	86.4*	99.7*	108.8*
CCC(Sc1nc2ccccc2o1)C(=O)O (stereo not drawn)	4822	-4.1	-0.7	0.3
CC(C)OC(=O)CSc1nnc(-c2ccco2)n1N	6912	-15.1	-2.0	-6.1
COc1cccc(SCc2noc(C(=O)NC(C)C)c2C(=O)NC(C)C)c1	2953	-0.2	0.1	-5.1
NC(=O)CCCCC(=O)OCCCc1cccs1	16230*	1.1	-0.7	0.5
